Results as given in PubChem BioAssay (Tox21).
Results filed as inconclusive are left out. The source made the active and inactive calls. Unless noted, calls follow the shape of the dose curve; as a rule, active = well fitted curve in the direction sought with a large enough effect in the repeat runs; inconclusive = weak or mixed curves; inactive = no such curve, though single readings can be large; an effect the other way counts as inactive or inconclusive.

Key:
[1] = qHTS assay to identify small molecule agonists of the vitamin D receptor (VDR) signaling pathway - cell viability counter screen (AID 743224); also: series mostly up to about 63 µM; nearly all actives have a fitted effect of over 50% in size
Method in brief: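 CellTiter-Glo viability readout on VDR-bla cells, measured after 16 h of compound treatment at 37C in the same wells.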

[2] = qHTS assay to identify small molecule antagonists of the vitamin D receptor (VDR) signaling pathway - cell viability counter screen (AID 743225); also: nearly all actives have a fitted effect of over 50% in size
Method in brief: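 Cytotoxicity counter screen read by CellTiter-Glo luminescence (30 min, room temperature) in the same wells as the VDR-bla antagonist readout. HEK 293T VDR-UAS-bla cells had 16 h at 37C with compound and 3 nM (final) 1-alpha,25-dihydroxyvitamin D3, then 2 h with FRET substrate.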

[3] = qHTS assay to identify small molecule agonists of the NFkB signaling pathway (AID 1159509; active = well fitted curve in the direction sought with a large enough effect in the signal ratio in the repeat runs, not every such curve was filed as active; the % refers to the signal ratio; also: series mostly up to about 61 µM)
Method in brief: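 Beta-lactamase reporter assay run in quantitative high-throughput format on an NF-kB-responsive ME-180 line, with 5 hr compound treatment and a FRET-based blue/green fluorescence readout.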

[4] = qHTS assay to identify small molecule agonists of the NFkB signaling pathway - cell viability counter screen (AID 1159515; calls by dose curve; also: series mostly up to about 61 µM; nearly all actives have a fitted effect of over 55% in size)
Method in brief: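 Tox21 library compounds were tested for cytotoxicity against NFkB-bla ME-180 cells during a 5 hr exposure at 37 C. CellTiter-Glo luminescence served as the viability read-out.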

[5] = qHTS assay to identify small molecule agonists of the endoplasmic reticulum stress response signaling pathway (AID 1159516; active = well fitted activation curve with a large enough effect in the signal ratio in the repeat runs, not every such curve was filed as active; the % refers to the signal ratio)
Method in brief: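 Fluorescence at 460 and 530 nm (405 nm excitation) reports beta-lactamase from an ER stress response element in HeLa cells treated 5 hr at 37 C.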

[6] = qHTS assay to identify small molecule agonists of the endoplasmic reticulum stress response signaling pathway - cell viability counter screen (AID 1159517; calls by dose curve; also: series mostly up to about 61 µM; nearly all actives have a fitted effect of over 50% in size)
Method in brief: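 Steps: seed 1,500 ESRE-bla HeLa cells per well; incubate overnight at 37 C, 5% CO2; add compounds in DMSO for 5 hr; run FRET substrate 2 hr RT; add CellTiter-Glo, wait 30 min, read luminescence.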

[7] = qHTS assay to identify small molecule antagonists of the retinoid-related orphan receptor gamma (ROR-gamma) signaling pathway - cell viability counter screen (AID 1159520); also: nearly all actives have a fitted effect of over 50% in size
Method in brief: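 Tet-on ROR gamma CHO cells were given compounds for 2 hr, then doxycycline hyclate at 1 uM final, and incubated 16 hr at 37 C. Viability was measured as ATP content by CellTiter-Glo luminescence.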

[8] = molecular target: Nuclear receptor ROR-gamma (Homo sapiens) (UniProt P51449); assay: qHTS assay to identify small molecule antagonists of the retinoid-related orphan receptor gamma (ROR-gamma) signaling pathway (AID 1159521)
Method in brief: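 Antagonist read-out: drop in luminescence (ONE-Glo) from an RORE-LUC reporter in CHO cells with doxycycline-inducible ROR-gamma; 2 hr compound pretreatment, 1 uM doxycycline, 16 hr incubation at 37 C.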

[9] = qHTS assay to identify small molecule agonists of the AP-1 signaling pathway - cell viability counter screen (AID 1159525; calls by dose curve; also: nearly all actives have a fitted effect of over 55% in size)
Method in brief: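 Same-well cytotoxicity counter screen of the Tox21 10K library in ME-180 cells. The readout is ATP-dependent luminescence after 5 h compound treatment. Data are normalised to DMSO and tetra n-octyl ammonium bromide controls.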

[10] = qHTS assay to identify small molecule agonists of the AP-1 signaling pathway (AID 1159526; calls by dose curve)
[11] = molecular target: Retinoic acid receptor RXR-alpha (Homo sapiens) (UniProt P19793); assay: qHTS assay to identify small molecule agonists of the RXR signaling pathway (AID 1159527; calls by dose curve; also: nearly all actives have a fitted effect of over 35% in size)
Method in brief: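 Agonist-mode beta-lactamase reporter assay: HEK 293T RXR-alpha-UAS-bla cells treated 16 hr at 37 C with compounds, 9-cis retinoic acid as positive control. LiveBLAzer FRET substrate, 405 nm excitation, 460/530 nm emission.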

[12] = qHTS assay to identify small molecule agonists of the RXR signaling pathway - cell viability counter screen (AID 1159529)
Method in brief: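 CellTiter-Glo luminescence gave viability in the wells also read for beta-lactamase. Cells (RXR-alpha-UAS-bla HEK 293T, 2% charcoal-stripped FBS medium) had 5 hr plating, then 16 hr compound exposure at 37 C; tetraoctyl ammonium bromide served as positive control.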

[13] = qHTS assay to identify small molecule antagonists of the retinoid acid receptor (RAR) signaling pathway - cell viability counter screen (AID 1159551); also: nearly all actives have a fitted effect of over 35% in size
Method in brief: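 In this counter screen, the RARE-luciferase line C3RL4 was exposed for 6 h at 37 C and 5% CO2 to compounds with retinol at 1 uM final. Cellular ATP, read by luminescence, served as the viability measure.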

[14] = qHTS assay to identify small molecule agonists of the retinoic acid receptor (RAR) signaling pathway (AID 1159553)
Method in brief: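 In this cell-based screen, 1,000 C3RL4 cells per well were cultured overnight, dosed with test chemicals in DMSO for 6 hr, and assessed for RARE luciferase luminescence.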

[15] = qHTS assay to identify small molecule antagonists of the retinoic acid receptor (RAR) signaling pathway (AID 1159552; also: nearly all actives have a fitted effect of over 50% in size)
Method in brief: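 Luminescent RARE reporter read-out in C3RL4 cells: 6 hr co-treatment at 37 C of test compounds with retinol at 1 uM final. Cells plated overnight beforehand; luciferase reagent incubated 30 min at room temperature before reading.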

Measured: Potency

Retinoic acid receptor RXR-alpha (Homo sapiens), sequence (P19793 whole entry, looked up): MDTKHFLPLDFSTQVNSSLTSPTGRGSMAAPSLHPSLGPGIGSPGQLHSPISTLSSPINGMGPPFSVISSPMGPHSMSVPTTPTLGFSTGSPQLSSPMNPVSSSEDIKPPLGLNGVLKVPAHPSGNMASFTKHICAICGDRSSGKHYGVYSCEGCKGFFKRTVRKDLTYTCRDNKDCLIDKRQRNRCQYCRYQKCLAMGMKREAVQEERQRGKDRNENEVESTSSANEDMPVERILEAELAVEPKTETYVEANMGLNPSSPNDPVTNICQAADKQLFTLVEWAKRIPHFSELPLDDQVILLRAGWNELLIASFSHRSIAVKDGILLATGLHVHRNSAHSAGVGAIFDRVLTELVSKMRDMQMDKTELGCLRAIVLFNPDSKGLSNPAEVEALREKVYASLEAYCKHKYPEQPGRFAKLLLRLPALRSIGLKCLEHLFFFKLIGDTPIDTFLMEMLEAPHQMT

OC1C(O)C(O)C(O)C(O)C1O (stereo unspecified)
inactive: [1] | [2] | [3] | [4] | [5] | [6] | [7] | [8] | [9] | [10] | [11] | [12] | [13]

CC(=O)c1ccc(O)cc1
inactive: [1] | [2] | [3] | [4] | [5] | [6] | [7] | [8] | [9] | [10] | [11] | [12] | [13]

c1ccc2c(c1)Cc1ccccc1-2
inactive: [1] | [2] | [3] | [4] | [5] | [6] | [7] | [8] | [9] | [10] | [11] | [12] | [13] | [14]

CCCOC(=O)c1ccccc1
inactive: [1] | [2] | [3] | [4] | [5] | [6] | [7] | [8] | [9] | [10] | [11] | [12] | [13]

CC(C)c1cccc(C(C)C)c1
inactive: [1] | [2] | [3] | [4] | [5] | [6] | [7] | [8] | [9] | [10] | [11] | [12] | [13] | [14]

C=Cc1ccc(C)cc1
inactive: [1] | [2] | [3] | [5] | [6] | [7] | [8] | [9] | [10] | [11] | [12] | [13] | [14]

CC(C)OC(=O)COc1ccc(Cl)cc1Cl
inactive: [1] | [2] | [3] | [5] | [6] | [7] | [8] | [9] | [10] | [11] | [12] | [13] | [14]

Nc1nc(N)nc(-c2ccccc2)n1
inactive: [1] | [2] | [3] | [5] | [6] | [7] | [8] | [9] | [10] | [11] | [12] | [13] | [14]

C=CC(C)CCCC(C)(C)O (stereo unspecified)
inactive: [1] | [2] | [3] | [5] | [6] | [7] | [8] | [9] | [10] | [11] | [12] | [13] | [15] | [14]

C[Si]1(C)O[Si](C)(C)O[Si](C)(C)O[Si](C)(C)O1
inactive: [1] | [2] | [3] | [5] | [6] | [7] | [8] | [9] | [10] | [11] | [12] | [13]

CSc1ccc(Cl)cc1
inactive: [1] | [2] | [3] | [5] | [6] | [7] | [8] | [9] | [10] | [11] | [12] | [13] | [15] | [14]
